# Positions count from the first letter of the chain named.
# Experiments:
# Assay in all cases: yeast three-hybrid, YBZ-1, SC-Leu-His + 0.5 mM 3-AT, 4 days
# Conditions in all cases: tags: N-Gal4 AD-HA kept; label: inside an RPR1-promoter hybrid RNA with tandem MS2 sites; ssRNA
# [1] = target: PUM1 PUF domain R7-RCK (Homo sapiens, UniProt Q14671 828-1176, S1079R;N1080C;E1083K)
# Outline: (§1)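 The interaction score is the log change in how often each variant appears, from input to selection. Frequencies came from PCR-amplified, Illumina-sequenced repeat regions of Pumilio-1 PUF domain libraries grown in strain YBZ-1 (LexA–MS2 coat fusion, HIS3 reporter) alongside matching RNA elements. Input plates were SC-Leu and selection plates were SC-Leu-His + 0.5 mM 3-AT, each for four days, and the log2 calculation used a pseudocount of 1 where a variant was absent.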
# [2] = target: PUM1 PUF domain R4-APN (Homo sapiens, UniProt Q14671 828-1176, N971A;H972P;Q975N)
# Outline: as §1
# [3] = target: PUM1 PUF domain R1-KMR (Homo sapiens, UniProt Q14671 828-1176, S863K;R864M;Q867R)
# Outline: as §1
# [4] = target: PUM1 PUF domain R1-QRR (Homo sapiens, UniProt Q14671 828-1176, S863Q;Q867R)
# Outline: as §1
# [5] = target: PUM1 PUF domain R1-VKR (Homo sapiens, UniProt Q14671 828-1176, S863V;R864K;Q867R)
# Outline: as §1
# [6] = target: PUM1 PUF domain R1-RKV (Homo sapiens, UniProt Q14671 828-1176, S863R;R864K;Q867V)
# Outline: as §1
# [7] = target: PUM1 PUF domain R1-QIR (Homo sapiens, UniProt Q14671 828-1176, S863Q;R864I;Q867R)
# Outline: as §1
# [8] = target: PUM1 PUF domain R8-KWV (Homo sapiens, UniProt Q14671 828-1176, N1122K;Y1123W;Q1126V)
# Outline: as §1
# [9] = target: PUM1 PUF domain R8-RWF (Homo sapiens, UniProt Q14671 828-1176, N1122R;Y1123W;Q1126F)
# Outline: as §1
# [10] = target: PUM1 PUF domain R3-GYV (Homo sapiens, UniProt Q14671 828-1176, C935G;R936Y;Q939V)
# Outline: as §1
# [11] = target: T1, PUM1 PUF domain R6-MFS (Homo sapiens, UniProt Q14671 828-1176, N1043M;Y1044F;Q1047S)
# T1 sequence: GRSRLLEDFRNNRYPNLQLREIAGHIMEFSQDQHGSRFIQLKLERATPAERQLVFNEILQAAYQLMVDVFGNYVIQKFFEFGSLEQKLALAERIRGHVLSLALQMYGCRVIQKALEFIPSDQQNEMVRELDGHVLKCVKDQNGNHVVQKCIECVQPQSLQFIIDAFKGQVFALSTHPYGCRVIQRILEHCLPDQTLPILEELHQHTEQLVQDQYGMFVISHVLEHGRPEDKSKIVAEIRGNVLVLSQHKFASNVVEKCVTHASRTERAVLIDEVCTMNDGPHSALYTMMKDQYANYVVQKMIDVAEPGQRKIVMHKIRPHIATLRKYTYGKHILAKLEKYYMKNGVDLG
# Outline: as §1
# [12] = target: PUM1 PUF domain R8-HYR (Homo sapiens, UniProt Q14671 828-1176, N1122H;Q1126R)
# Outline: as §1
# [13] = target: PUM1 PUF domain R3-GWP (Homo sapiens, UniProt Q14671 828-1176, C935G;R936W;Q939P)
# Outline: as §1
# [14] = target: PUM1 PUF domain R3-ARI (Homo sapiens, UniProt Q14671 828-1176, C935A;Q939I)
# Outline: as §1
# [15] = target: T2, PUM1 PUF domain R6-TWG (Homo sapiens, UniProt Q14671 828-1176, N1043T;Y1044W;Q1047G)
# T2 sequence: T1 sequence with M216T, F217W, S220G
# Outline: as §1
sequence,measurement,setting,value
GGCUAGAACUAGUGGAUCCCCCGGCGCCCGGCGGCUCGAGCCCGGGUAAGUAUAAAUAGUCUGCAUGCCGCCGGGCGCCAUGCCUGCAGGUCGACUCUAGAAAACAUG,binding signal,[1],2.31 log2 enrichment (interaction score)
GGCUAGAACUAGUGGAUCCCCCGGCGCCCGGCGGCUCGAGCCCGGGUAAGUGUACAUAGUCUGCAUGCCGCCGGGCGCCAUGCCUGCAGGUCGACUCUAGAAAACAUG,binding signal,[2],1.7 log2 enrichment (interaction score)
GGCUAGAACUAGUGGAUCCCCCGGCGCCCGGCGGCUCGAGCCCGGGUAAGUGUAAAUUGUCUGCAUGCCGCCGGGCGCCAUGCCUGCAGGUCGACUCUAGAAAACAUG,binding signal,[3],6.29 log2 enrichment (interaction score)
same,binding signal,[4],1.96 log2 enrichment (interaction score)
same,binding signal,[5],1.61 log2 enrichment (interaction score)
same,binding signal,[6],3.41 log2 enrichment (interaction score)
GGCUAGAACUAGUGGAUCCCCCGGCGCCCGGCGGCUCGAGCCCGGGUAAGUCUAAAUAGUCUGCAUGCCGCCGGGCGCCAUGCCUGCAGGUCGACUCUAGAAAACAUG,binding signal,[1],4.15 log2 enrichment (interaction score)
GGCUAGAACUAGUGGAUCCCCCGGCGCCCGGCGGCUCGAGCCCGGGUAAGUGUAAAUGGUCUGCAUGCCGCCGGGCGCCAUGCCUGCAGGUCGACUCUAGAAAACAUG,binding signal,[5],0.84 log2 enrichment (interaction score)
same,binding signal,[6],0.48 log2 enrichment (interaction score)
GGCUAGAACUAGUGGAUCCCCCGGCGCCCGGCGGCUCGAGCCCGGGUAAGUGUAAAUCGUCUGCAUGCCGCCGGGCGCCAUGCCUGCAGGUCGACUCUAGAAAACAUG,binding signal,[4],5.33 log2 enrichment (interaction score)
same,binding signal,[5],3.48 log2 enrichment (interaction score)
same,binding signal,[7],3.53 log2 enrichment (interaction score)
GGCUAGAACUAGUGGAUCCCCCGGCGCCCGGCGGCUCGAGCCCGGGUAAGCGUAAAUAGUCUGCAUGCCGCCGGGCGCCAUGCCUGCAGGUCGACUCUAGAAAACAUG,binding signal,[8],5.88 log2 enrichment (interaction score)
same,binding signal,[9],5.22 log2 enrichment (interaction score)
GGCUAGAACUAGUGGAUCCCCCGGCGCCCGGCGGCUCGAGCCCGGGUAAGUGUAAAUAGUCUGCAUGCCGCCGGGCGCCAUGCCUGCAGGUCGACUCUAGAAAACAUG,binding signal,[10],3.26 log2 enrichment (interaction score)
same,binding signal,[11],3 log2 enrichment (interaction score)
same,binding signal,[12],2.29 log2 enrichment (interaction score)
same,binding signal,[8],5.94 log2 enrichment (interaction score)
same,binding signal,[2],4.29 log2 enrichment (interaction score)
same,binding signal,[13],6.69 log2 enrichment (interaction score)
same,binding signal,[14],4.45 log2 enrichment (interaction score)
same,binding signal,[15],3.96 log2 enrichment (interaction score)
